# Target: cAMP-dependent protein kinase catalytic subunit alpha (Homo sapiens) (UniProt P17612)
# Settings: at 10 µM
row,SMILES,residual activity
1,O=S(=O)(NCCNC/C=C/c1ccc(Br)cc1)c1cccc2cnccc12,6%
2,O=C1Cc2c([nH]c3ccc(Br)cc23)-c2ccccc2N1,94%
3,CC(C)c1nn(-c2c(Cl)cccc2Cl)c2nc(Cc3ccc(OCCO)cc3)[nH]c(=O)c12,89%
4,O=c1cc(N2CCNCC2)oc2c(-c3ccccc3)cccc12,83%
5,O=c1cc(N2CCOCC2)oc2c1ccc1ccccc12,104%
6,COc1cc2nccc(Oc3ccc(NC(=O)Nc4cc(C)on4)c(Cl)c3)c2cc1OC,98%
7,O=C(Nc1nc2ccccc2n1CCN1CCOCC1)c1cccc([N+](=O)[O-])c1,80%
8,N#Cc1c(NC(=O)c2cccc3ccccc23)sc2c1CCCC2,91%
9,O=C1C(Cl)=C(N2C(=O)CCC2=O)C(=O)c2ccccc21,84%
10,O=S(=O)(c1cccc2cnccc12)N1CCCNCC1,17%
11,CSc1nc(-c2ccc(F)cc2)c(-c2ccnc(NC(C)c3ccccc3)c2)[nH]1 (stereo not given),133%
12,Nc1nccc(-c2c(-c3ccc(F)cc3)ncn2C2CCNCC2)n1,64%
13,CC(C)[C@H](CO)Nc1nc(Nc2cc(N)cc(Cl)c2)c2ncn(C(C)C)c2n1,87%
14,NC(=O)c1ccc(-c2nc(-c3ccc4c(c3)OCCO4)c(-c3ccccn3)[nH]2)cc1,96%
15,O=C1NC(=O)C(c2cn(CCCn3ccnc3)c3ccccc23)=C1Nc1ccccc1,43%
16,Fc1ccc(-c2nc3n(c2-c2ccncc2)CCS3)cc1,84%

# Target: RAC-gamma serine/threonine-protein kinase (Homo sapiens) (UniProt Q9Y243)
# Sequence (Q9Y243 whole entry): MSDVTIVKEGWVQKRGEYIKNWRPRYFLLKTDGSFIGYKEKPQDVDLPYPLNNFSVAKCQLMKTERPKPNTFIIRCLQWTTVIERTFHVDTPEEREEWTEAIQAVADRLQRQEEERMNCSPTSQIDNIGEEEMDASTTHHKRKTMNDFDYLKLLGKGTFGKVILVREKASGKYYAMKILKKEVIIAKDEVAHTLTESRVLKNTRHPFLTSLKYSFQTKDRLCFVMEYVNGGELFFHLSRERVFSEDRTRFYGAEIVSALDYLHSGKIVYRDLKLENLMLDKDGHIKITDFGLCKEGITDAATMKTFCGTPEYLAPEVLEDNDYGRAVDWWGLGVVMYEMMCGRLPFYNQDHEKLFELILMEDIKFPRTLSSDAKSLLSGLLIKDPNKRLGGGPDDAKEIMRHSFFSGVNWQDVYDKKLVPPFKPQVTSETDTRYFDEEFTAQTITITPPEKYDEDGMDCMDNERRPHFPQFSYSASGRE
# Settings: at 1 µM
row,SMILES,residual activity
1,N#C/C(=C1/Nc2ccccc2S1)c1ccnc(NCCc2cccnc2)n1,89%
2,O=S(=O)(NCCNC/C=C/c1ccc(Br)cc1)c1cccc2cnccc12,31%
3,CC(C)c1nn(-c2c(Cl)cccc2Cl)c2nc(Cc3ccc(OCCO)cc3)[nH]c(=O)c12,93%
4,Cc1cc(C)c(/C=C2\C(=O)Nc3ccccc32)[nH]1,101%
5,O=c1cc(N2CCNCC2)oc2c(-c3ccccc3)cccc12,85%
6,O=c1cc(N2CCOCC2)oc2c1ccc1ccccc12,111%
7,O=C(Nc1nc2ccccc2n1CCN1CCOCC1)c1cccc([N+](=O)[O-])c1,103%
8,Nc1n[nH]c2nc3ccccc3nc12,87%
9,O=C(NC(NC(=S)Nc1ccc(F)c([N+](=O)[O-])c1)C(Cl)(Cl)Cl)C(c1ccccc1)c1ccccc1 (stereo not given),98%
10,Nc1nc(Nc2ccc(S(N)(=O)=O)cc2)nn1C(=O)c1c(F)cccc1F,110%
11,O=C1C(Cl)=C(N2C(=O)CCC2=O)C(=O)c2ccccc21,89%
12,O=C1NC(=O)C(c2cn(CCCO)c3ncccc23)=C1c1cnccn1,98%
13,NC(=O)c1ccc(-c2nc(-c3ccc4c(c3)OCCO4)c(-c3ccccn3)[nH]2)cc1,98%
14,O=C1NC(=O)C(c2cn(CCCn3ccnc3)c3ccccc23)=C1Nc1ccccc1,50%

# Source: ChEMBL document CHEMBL2218924, “A broad activity screen in support of a chemogenomic map for kinase signalling research and drug discovery” (Biochem J, 2013)
